Laboratory results from PubChem BioAssay (NCATS).
Records with an inconclusive call do not appear. Entries that show only a call come without a potency. Activity calls are given as the source filed them. Calls come from the whole dose curve; as a rule, active = well fitted inhibition curve with a large enough effect; inconclusive = small, poorly fitted or top-dose-only effect; inactive = flat fitted curve, though single readings scatter. *1 amine or outer side, *2 acyl side, *3 side chain or, on linkers, in order; H or OH if unused. Where a SMILES comes first, the peptide text is derived from it. Bridges are numbered along the chain shown (N, C = ends). [ ]: non-standard residue; d: D form. The star is where a group is joined. X5 = NC1=N[C@@H]([C@H](N[*:1])C(=O)[*:2])C[C@H](O)N1; ΔAla(Z-3-ureido) = NC(=O)N/C=C(\N)C(=O)O; β3hOrn = NCCC[C@H](N)CC(=O)*; Dap = NC[C@H](N)C(=O)O

target: Voltage-gated inwardly rectifying potassium channel KCNH2 (Homo sapiens) (UniProt Q12809); test: qHTS Assay for Small Molecule Inhibitors of the Human hERG Channel Activity (AID 588834); conditions: U2OS BacMam hERG, FluxOR thallium flux fluorescence; series mostly up to 46.1 µM;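 note: lower thallium flux fluorescence means stronger hERG block; nearly all actives have a fitted effect of over 50% in size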
Sequence (Q12809 whole entry, looked up): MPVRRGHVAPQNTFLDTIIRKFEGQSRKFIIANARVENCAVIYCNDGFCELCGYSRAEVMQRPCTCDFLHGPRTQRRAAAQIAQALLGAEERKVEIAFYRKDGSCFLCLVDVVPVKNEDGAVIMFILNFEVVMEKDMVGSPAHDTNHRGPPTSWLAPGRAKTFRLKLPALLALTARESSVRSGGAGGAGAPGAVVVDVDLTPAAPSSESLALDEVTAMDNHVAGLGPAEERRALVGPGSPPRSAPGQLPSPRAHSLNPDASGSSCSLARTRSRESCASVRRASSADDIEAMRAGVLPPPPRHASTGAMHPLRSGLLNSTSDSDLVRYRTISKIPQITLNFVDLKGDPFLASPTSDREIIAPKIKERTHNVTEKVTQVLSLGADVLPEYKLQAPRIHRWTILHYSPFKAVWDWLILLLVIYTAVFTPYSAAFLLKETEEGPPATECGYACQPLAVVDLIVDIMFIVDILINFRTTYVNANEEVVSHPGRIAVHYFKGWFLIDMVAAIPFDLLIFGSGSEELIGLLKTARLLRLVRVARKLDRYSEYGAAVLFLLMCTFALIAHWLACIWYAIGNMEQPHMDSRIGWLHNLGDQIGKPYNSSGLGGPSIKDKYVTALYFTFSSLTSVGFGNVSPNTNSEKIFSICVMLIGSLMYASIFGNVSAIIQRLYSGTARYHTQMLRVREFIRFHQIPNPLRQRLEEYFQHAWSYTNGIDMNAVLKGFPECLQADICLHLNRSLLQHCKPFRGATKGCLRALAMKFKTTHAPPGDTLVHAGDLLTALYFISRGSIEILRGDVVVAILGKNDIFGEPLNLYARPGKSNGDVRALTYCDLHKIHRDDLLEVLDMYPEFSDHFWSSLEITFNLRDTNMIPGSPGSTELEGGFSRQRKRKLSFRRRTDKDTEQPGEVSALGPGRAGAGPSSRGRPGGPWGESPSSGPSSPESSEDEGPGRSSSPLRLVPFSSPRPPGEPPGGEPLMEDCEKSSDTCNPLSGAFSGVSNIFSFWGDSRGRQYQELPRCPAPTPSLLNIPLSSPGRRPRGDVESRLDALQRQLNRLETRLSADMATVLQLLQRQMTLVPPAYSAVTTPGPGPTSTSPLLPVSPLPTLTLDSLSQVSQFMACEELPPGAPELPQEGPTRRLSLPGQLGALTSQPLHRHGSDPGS
Method in brief: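 Concentration-response qHTS measuring drop in thallium-sensitive dye signal. U2OS cells carrying BacMam hERG; compound exposure ~10 min, then stimulation buffer and 2 min read at 1 sec intervals.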
Potency is the fitted concentration of half-maximal effect.

Which Potency does the source give for CO[C@H]1O[C@@H]2O[C@@]3(C)CC[C@H]4[C@H](C)CC[C@@H]([C@H]1C)[C@@]24OO3 here?
The Potency was “inactive”.

Which Potency does the source give for NC[C@H]1O[C@H](O[C@H]2[C@H](O)[C@@H](O[C@H]3O[C@H](CO)[C@@H](O)[C@H](N)[C@H]3O)[C@H](N)C[C@@H]2N)[C@H](O)[C@@H](O)[C@@H]1O here?
The Potency was “inactive”.

NCCC[C@H](N)CC(=O)N[C@H]1CNC(=O)[C@H]([C@H]2C[C@H](O)NC(N)=N2)NC(=O)/C(=C/NC(N)=O)NC(=O)[C@H](CO)NC(=O)[C@H](CO)NC1=O (β3hOrn-[Dap]SS[ΔAla(Z-3-ureido)][X5]; lactam 1-C) was tested. Which Potency did it give?
Its Potency is “inactive”.

Which Potency does the source give for CC(CNC(=O)c1cccnc1)NC(=O)c1cccnc1 (stereo not drawn) here?
Its Potency is “inactive”.

O=C(O)[C@@H]1C[C@H](CP(=O)(O)O)CCN1 was tested. Which Potency did it give?
The Potency was “inactive”.

How did the Potency turn out when COc1ccc2nc(NC(=O)Nc3ccccc3)sc2c1 was run?
The Potency was “inactive”.

Which Potency does the source give for CC(=O)O[C@@H]1CC2CCC1(C)C2(C)C (stereo partly drawn) here?
Its Potency is “inactive”.

With CC(C)c1ncc([N+](=O)[O-])n1C as the compound, how does the Potency read?
Its Potency is “inactive”.

O=c1[nH]c(=O)n([C@H]2C[C@H](O)[C@@H](CO)O2)cc1/C=C/Br was tested. Which Potency did it give?
The Potency was “inactive”.

O=C(/C=C/c1cccc(F)c1)NC1CC1 was tested. Which Potency did it give?
The Potency was “inactive”.

With O=C(O)c1ccc(NC(=O)[C@H](Cc2ccc(O)cc2)NC(=O)c2ccccc2)cc1 as the compound, how does the Potency read?
The Potency was “inactive”.

With CCOC(=S)SSC(=S)OCC as the compound, how does the Potency read?
The Potency was “inactive”.

Which Potency does the source give for O=C(O)Cc1nn(Cc2ccc(Br)cc2F)c(=O)c2ccccc12 here?
Its Potency is “inactive”.

With CC(C)OC(=O)Nc1ccc2nc(-c3cscn3)[nH]c2c1 as the compound, how does the Potency read?
Its Potency is “inactive”.

Which Potency does the source give for CN(C)c1ccc(C(=C2C=CC(=[N+](C)C)C=C2)c2c(O)c(S(=O)(=O)[O-])cc3cc(S(=O)(=O)O)ccc23)cc1 here?
Its Potency is “inactive”.

Which Potency does the source give for COC1=C(OC)C(=O)C(C/C=C(\C)CC/C=C(\C)CC/C=C(\C)CC/C=C(\C)CC/C=C(\C)CC/C=C(\C)CC/C=C(\C)CC/C=C(\C)CC/C=C(\C)CCC=C(C)C)=C(C)C1=O here?
The Potency was “inactive”.

Which Potency does the source give for COC1[C@@H](O[C@@H]2O[C@H](C)[C@@H](O[C@H]3C[C@@](C)(O)[C@H](OC(=O)CC(C)C)[C@H](C)O3)[C@H](N(C)C)[C@H]2O)[C@@H](CC=O)C[C@@H](C)[C@@H](O)/C=C/C=C/C[C@@H](C)OC(=O)C[C@H]1OC(C)=O (stereo partly drawn) here?
Its Potency is “inactive”.

How did the Potency turn out when CCCc1nc(C(C)(C)O)c(C(=O)OCc2oc(=O)oc2C)n1Cc1ccc(-c2ccccc2-c2nn[nH]n2)cc1 was run?
Its Potency is “inactive”.

NC[C@@H]1CC[C@@H](N)[C@@H](O[C@H]2[C@H](O)[C@@H](O[C@H]3O[C@H](CO)[C@@H](O)[C@H](N)[C@H]3O)[C@H](N)C[C@@H]2N)O1 was tested. Which Potency did it give?
The Potency was “inactive”.

With C=C1CC[C@H](O)CC1=C/C=C1\CCC[C@]2(C)[C@@H]([C@H](C)CC[C@@H](O)C(C)(C)O)CC[C@@H]12 as the compound, how does the Potency read?
The Potency was “inactive”.

Which Potency does the source give for CC1C(=O)CC2C3(C)CCC2(C(C)C(=O)O)C(=O)C13 (stereo not drawn) here?
The Potency was “inactive”.

With CC(=O)N=c1sc(S(N)(=O)=O)nn1C as the compound, how does the Potency read?
Its Potency is “inactive”.

With O=C(O)/C=C/C(=O)Nc1ccc(S(=O)(=O)Nc2nccs2)cc1 as the compound, how does the Potency read?
The Potency was “inactive”.

For CCCCCCCCCCCCOCCCN, which Potency is on record?
Its Potency is “inactive”.

How did the Potency turn out when C[C@@H]1O[C@@H](OC[C@H]2O[C@@H](Oc3c(-c4ccc(OCCO)c(OCCO)c4)oc4cc(OCCO)cc(O)c4c3=O)[C@H](O)[C@@H](O)[C@@H]2O)[C@H](O)[C@H](O)[C@H]1O was run?
Its Potency is “inactive”.

For C[Se]CC[C@H](N)C(=O)O, which Potency is on record?
The Potency was “inactive”.

How did the Potency turn out when CC(=O)N[C@@H](C=O)[C@@H](O)[C@H](O)[C@H](O)CO was run?
Its Potency is “inactive”.

For O=C1N=C2SCCN2C(=O)C1Cc1ccc(Cl)cc1 (stereo not drawn), which Potency is on record?
Its Potency is “inactive”.

N=C(N)n1cccn1 was tested. Which Potency did it give?
Its Potency is “inactive”.

How did the Potency turn out when CCC(=O)c1ccc2c(c1)N(CCCN1CCN(CCO)CC1)c1ccccc1S2 was run?
Its Potency is 5.01 µM (active).

CNC(=O)[C@H](Cc1c[nH]c2ccccc12)NC(=O)[C@@H](CC(=O)NO)CC(C)C was tested. Which Potency did it give?
The Potency was “inactive”.

For CNC(C)CCC=C(C)C (stereo not drawn), which Potency is on record?
Its Potency is 1.58 µM (active).

CC(=O)Nc1ccc(NC(=S)NC(=O)c2ccc(C(C)(C)C)cc2)cc1 was tested. Which Potency did it give?
The Potency was 8.91 µM (active).

For Cc1ncc(C[n+]2csc(CCOP(=O)(O)O)c2C)c(N)n1, which Potency is on record?
Its Potency is “inactive”.

COc1cc2c(cc1OC)[C@@H](Cc1cc(OC)c(OC)c(OC)c1)[N+](C)(CCCOC(=O)CC/C=C/CCC(=O)OCCC[N+]1(C)CCc3cc(OC)c(OC)cc3[C@H]1Cc1cc(OC)c(OC)c(OC)c1)CC2 (stereo partly drawn) was tested. Which Potency did it give?
The Potency was “inactive”.

With O=C(CCCN1CCN2CCCC2C1)c1ccc(F)cc1 (stereo not drawn) as the compound, how does the Potency read?
The Potency was “inactive”.

For CCCOc1cc(N)ccc1C(=O)OCCN(CC)CC, which Potency is on record?
The Potency was “inactive”.

O=C1CC[C@@H](C(=O)N[C@H]2C[C@@H]2c2ccccc2)N1 was tested. Which Potency did it give?
The Potency was “inactive”.
